In PubChem BioAssay (NCATS) one finds Potency data, which are given here for 19 compounds.

Assay [1] is described as follows: qHTS for Inhibitors of the Functional Ribonucleoprotein Complex (vRNP) of Lymphocytic Choriomeningitis Arenaviruses (LCMV): Viability assay - alamar blue signal for LCMV Primary Screen (AID 1347085; calls by dose curve; tested in HEK293 reporter line; note: nearly all actives have a fitted effect of over 80% in size; note: potency is the fitted concentration of half-maximal effect). Background: Quantitative high-throughput screening tests each substance at several concentrations.
The target of assay [2] is Nucleoprotein (Lymphocytic choriomeningitis virus (strain Armstrong)) (UniProt P09992). Nature of the assay: qHTS for Inhibitors of the Functional Ribonucleoprotein Complex (vRNP) of Lymphocytic Choriomeningitis Arenaviruses (LCMV): LCMV Primary Screen - GLuc reporter signal (AID 1347086; calls by dose curve; note: nearly all actives have a fitted effect of over 70% in size; note: potency is the fitted concentration of half-maximal effect).
The nature of assay [3]: qHTS of pediatric cancer cell lines to identify multiple opportunities for drug repurposing: Primary screen for TC32 cells (AID 1347089). Note: nearly all actives have a fitted effect of over 60% in size. Summed up: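 qHTS, TC32, 48 h drug treatment, CellTiter-Glo luminescence as a proxy for metabolically active cells; primary top concentration 46 µM (MIPE 11-pt, NPC 8-pt); confirmatory 11-pt.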
Assay [4] in a line: qHTS of pediatric cancer cell lines to identify multiple opportunities for drug repurposing: Primary screen for DAOY cells (AID 1347090). Note: nearly all actives have a fitted effect of over 55% in size. Note: potency is the fitted concentration of half-maximal effect. Summed up: (§1)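 Eight- or eleven-point concentration series, 48 h treatment at 37 degrees C in growth media; readout CellTiter-Glo luminescence. Potency and efficacy were taken from the concentration-response curves.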
The nature of assay [5]: qHTS of pediatric cancer cell lines to identify multiple opportunities for drug repurposing: Primary screen for SJ-GBM2 cells (AID 1347091). Note: potency is the fitted concentration of half-maximal effect. Summed up:
as §1

A short description of assay [6]: qHTS of pediatric cancer cell lines to identify multiple opportunities for drug repurposing: Primary screen for SK-N-MC cells (AID 1347093). Note: potency is the fitted concentration of half-maximal effect. Summed up:
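Metabolically active cells were quantified by ATP-dependent luminescence (CellTiter-Glo, 15 min at room temperature) following 48 h treatment. Cells had been plated at 500-1,000 per well and settled for 5 h beforehand.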

A short description of assay [7]: qHTS of pediatric cancer cell lines to identify multiple opportunities for drug repurposing: Primary screen for NB-EBc1 cells (AID 1347095). Note: potency is the fitted concentration of half-maximal effect. Summed up:
(§2)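 Cells seeded at 500-1,000 cells/well in growth media, rested 5 hours at 37 degrees C, 5% CO2, then dosed; MIPE compounds at 11-point (from 0.78 nM) and NPC at 8-point (from 0.59 nM) final concentrations. Viability by CellTiter-Glo luminescence after 48 hours.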

Assay [8] in a line: qHTS of pediatric cancer cell lines to identify multiple opportunities for drug repurposing: Primary screen for Saos-2 cells (AID 1347097). Note: nearly all actives have a fitted effect of over 40% in size. Note: potency is the fitted concentration of half-maximal effect. Summed up:
as §2

The nature of assay [9]: qHTS of pediatric cancer cell lines to identify multiple opportunities for drug repurposing: Primary screen for SK-N-SH cells (AID 1347098). Note: nearly all actives have a fitted effect of over 65% in size. Note: potency is the fitted concentration of half-maximal effect. Summed up: (§3)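 Cells (500-1,000/well) rested 5 h, then received compounds for 48 h; metabolically active cells were measured by CellTiter-Glo luminescence. Final concentrations spanned up to 46 µM (MIPE, 11-point) or 0.59 nM-46 µM (NPC, 8-point) in primary screens, 11-point in follow-ups.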

The nature of assay [10]: qHTS of pediatric cancer cell lines to identify multiple opportunities for drug repurposing: Primary screen for NB1643 cells (AID 1347099). Note: nearly all actives have a fitted effect of over 50% in size. Note: potency is the fitted concentration of half-maximal effect. Summed up: as §2
The nature of assay [11]: qHTS of pediatric cancer cell lines to identify multiple opportunities for drug repurposing: Primary screen for LAN-5 cells (AID 1347100). Note: potency is the fitted concentration of half-maximal effect. Summed up: (§4)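 Cells (500-1,000/well) in growth media were settled 5 h at 37 degrees C, then given compounds for 48 h. Viability was read as CellTiter-Glo luminescence. Primary runs used MIPE at 11 points (0.78 nM-46 µM) and NPC at 8 points (0.59 nM-46 µM); follow-ups used 11 points.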

Assay [12] is described as follows: qHTS of pediatric cancer cell lines to identify multiple opportunities for drug repurposing: Primary screen for OHS-50 cells (AID 1347103). Note: nearly all actives have a fitted effect of over 40% in size. Note: potency is the fitted concentration of half-maximal effect. Summed up: as §3
Assay [13] can be described thus: qHTS of pediatric cancer cell lines to identify multiple opportunities for drug repurposing: Primary screen for A673 cells (AID 1347092). Note: nearly all actives have a fitted effect of over 45% in size. Note: potency is the fitted concentration of half-maximal effect. Summed up: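 Luminescence from CellTiter-Glo, taken after 15 min at room temperature, served as the proxy for metabolically active cells following 48 h treatment. Both potency and efficacy were taken from curves fitted to the titration data.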

Assay [14] can be described thus: qHTS of pediatric cancer cell lines to identify multiple opportunities for drug repurposing: Primary screen for BT-37 cells (AID 1347094). Note: potency is the fitted concentration of half-maximal effect. Summed up:
as §2

The nature of assay [15]: qHTS of pediatric cancer cell lines to identify multiple opportunities for drug repurposing: Primary screen for U-2 OS cells (AID 1347096). Note: nearly all actives have a fitted effect of over 50% in size. Summed up: as §4
Assay [16] can be described thus: qHTS of pediatric cancer cell lines to identify multiple opportunities for drug repurposing: Primary screen for BT-12 cells (AID 1347101). Note: nearly all actives have a fitted effect of over 25% in size. Note: potency is the fitted concentration of half-maximal effect. Summed up:
as §3

Assay [17] can be described thus: qHTS of pediatric cancer cell lines to identify multiple opportunities for drug repurposing: Primary screen for Rh18 cells (AID 1347102). Note: nearly all actives have a fitted effect of over 65% in size. Summed up: as §4
Assay [18] can be described thus: qHTS for Inhibitors of the Functional Ribonucleoprotein Complex (vRNP) of Lassa (LASV) Arenavirus: Viability assay - alamar blue signal for LASV Primary Screen (AID 1347083; calls by dose curve; tested in HEK293 reporter line; note: nearly all actives have a fitted effect of over 80% in size; note: potency is the fitted concentration of half-maximal effect).

Results filed as inconclusive are left out. The source made the active and inactive calls. Unless noted, calls come from the whole dose curve; as a rule, active = well fitted curve in the direction sought with a large enough effect; inconclusive = small, poorly fitted or top-dose-only effect, or another doubt; inactive = no such curve, though single readings can be large; an effect the other way counts as inactive or inconclusive.

Nucleoprotein (Lymphocytic choriomeningitis virus (strain Armstrong)), sequence (P09992 whole entry, looked up): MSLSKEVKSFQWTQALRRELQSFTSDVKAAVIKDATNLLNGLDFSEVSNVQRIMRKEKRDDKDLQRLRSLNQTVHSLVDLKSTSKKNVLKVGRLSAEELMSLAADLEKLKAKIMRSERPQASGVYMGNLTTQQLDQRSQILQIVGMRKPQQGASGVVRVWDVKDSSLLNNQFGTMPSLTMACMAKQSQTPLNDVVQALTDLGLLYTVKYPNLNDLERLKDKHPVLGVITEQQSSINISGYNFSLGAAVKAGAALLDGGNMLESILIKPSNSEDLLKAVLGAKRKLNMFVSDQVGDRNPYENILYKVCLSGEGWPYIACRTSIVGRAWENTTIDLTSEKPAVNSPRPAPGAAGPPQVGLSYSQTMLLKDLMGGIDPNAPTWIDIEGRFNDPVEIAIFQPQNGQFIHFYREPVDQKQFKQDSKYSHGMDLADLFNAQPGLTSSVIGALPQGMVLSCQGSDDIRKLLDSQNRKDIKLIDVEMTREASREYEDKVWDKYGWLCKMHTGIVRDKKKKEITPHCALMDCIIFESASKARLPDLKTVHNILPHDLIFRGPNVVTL

Take `c1ccc2c(CCNc3ccc(Nc4ccncc4)cc3)c[nH]c2c1`: the values for the Potency in assay [1] and in assay [2] were 17.2 µM (active) and 21.7 µM (active), respectively.

On to `O=c1[nH]c2ccccc2n1C1CCN(Cc2ccc(-c3[nH]c4cc5ncnc5cc4nc3-c3ccccc3)cc2)CC1`, for which the Potency result in assay [1], in [2], in assay [3], in assay [4] and in assay [9] was “inactive” in each case. The Potency in assay [5] was 3.32 µM (active); in assay [6], 0.833 µM (active); in assay [7] it was 20.9 µM (active); in assay [8] it was 16.6 µM (active); in assay [10] it was 20.9 µM (active); in assay [11] it was 14.8 µM (active). Further, the Potency in assay [12] is 1.72 µM (active).

In the case of `Nc1ccc(N=Nc2ccccc2)cc1`, the Potency entry in assay [2] and in assay [8] was “inactive” in each case. The Potency in [13] was 24.3 µM (active); in assay [11], 38.6 µM (active).

Consider `O=C(Nc1cc(C(F)(F)F)cc(C(F)(F)F)c1)c1cc(Cl)ccc1O`, for which the Potency in assay [1] is 2.43 µM (active).

`Cc1ccc(N)cc1O`: the Potency entry in assay [2] was “inactive”.

Regarding `Cc1c(C(=O)Nc2cccc(C(F)(F)F)c2)cc(-c2ccccc2)n1CCCN1CCOCC1`, the Potency entry in [3] was “inactive”. Moreover, the Potency in [5] is 18.7 µM (active); in assay [13], 11.8 µM (active); in assay [6] it was 13.2 µM (active); in [14] it was 27.3 µM (active); in assay [7], 18.7 µM (active); in assay [8], 18.7 µM (active). Also, the Potency in assay [9] is 24.1 µM (active); in assay [10] it was 23.5 µM (active); in assay [11], 18.7 µM (active); in assay [12], 24.3 µM (active).

`Nc1ccc([N+](=O)[O-])cc1O`: the Potency entry in assay [1] and in assay [2] was “inactive” each time.

Take `COc1cc2c(cc1OC)CN(CCc1ccc(NC(=O)c3cccc4c(=O)c5cccc(OC)c5[nH]c34)cc1)CC2`: the Potency result in assay [1] and in assay [2] was “inactive” in each case.

Regarding `COc1cc2c(Oc3ccc4[nH]c(C)cc4c3F)ncnc2cc1OCCCN1CCCC1`, the Potency result in assay [1] and in assay [2] was “inactive” each time.

In the case of `COc1cc2ncnc(Nc3ccc(F)c(Cl)c3)c2cc1NC(=O)C=CCN1CCCCC1`, the Potency result in [1] and in [2] was “inactive” throughout.

In the case of `Nc1ccc([N+](=O)[O-])cc1`, the Potency result in assay [3], in assay [4], in [13], in assay [6], in assay [14] and in [7] was “inactive” throughout. Moreover, the Potency result in assay [15], in [9], in [10], in [11], in assay [16] and in [17] was “inactive” in each case.

`CCOC(=O)c1c(C(C#N)=CN)c2ccc(Cl)c(Cl)c2n1C`: the Potency was 10.9 µM (active) in [18] and 18.7 µM (active) in [6]. Further, the Potency result in [2], in assay [3], in assay [13], in assay [14], in assay [15] and in assay [11] was “inactive” each time. In addition, the Potency entry in [16], in assay [17] and in assay [12] was “inactive” in each case.

Consider `CCc1cc(-c2n[nH]c(C)c2-c2ccc3c(c2)OCCO3)c(O)cc1O`, for which the Potency in [1] was 6.85 µM (active).

Consider `Clc1ccc(C(c2ccc(Cl)cc2)n2cc[n+](CC(OCc3ccc(Cl)cc3Cl)c3ccc(Cl)cc3Cl)c2)cc1` (stereo not given), for which the Potency in assay [2] was 15.3 µM (active).

As for `COc1ccc(C(c2ccc(OC)cc2)C(Cl)(Cl)Cl)cc1`, the Potency result in assay [1], in [2] and in assay [3] was “inactive” each time. In addition, the Potency in [5] was 21.5 µM (active); in [13], 38.2 µM (active); in assay [6], 42.8 µM (active); in assay [7] it was 13.5 µM (active); in assay [9], 49.8 µM (active); in assay [10] it was 42.8 µM (active).

On to `CN1[C@H]2CC(O)C[C@H]1[C@H]1O[C@H]12` (stereo not given in full), for which the Potency is 27.3 µM (active) in [18]; 9.35 µM (active) in assay [5]; 18.7 µM (active) in [13]; 9.35 µM (active) in assay [6]; 13.2 µM (active) in assay [8]; 20.9 µM (active) in assay [10]. The Potency in assay [16] is 19.3 µM (active); in assay [12] it was 9.68 µM (active). In addition, the Potency entry in assay [3] and in assay [15] was “inactive” throughout.

With `COc1ccc(C(=O)c2c(C)n(CCN3CCOCC3)c3cc(I)ccc23)cc1`, the Potency result in assay [1], in assay [2] and in [3] was “inactive” throughout. Besides, the Potency in [4] was 18.7 µM (active); in assay [5] it was 18.7 µM (active); in [13] it was 14.8 µM (active); in assay [6] it was 1.48 µM (active); in [7] it was 20.9 µM (active); in [8], 18.7 µM (active). Further, the Potency in assay [10] was 14.8 µM (active); in [12], 19.3 µM (active).

With `O=C(Oc1ccc([N+](=O)[O-])cc1)N1CCN(Cc2cccc(Oc3ccccc3)c2)CC1`, the Potency in assay [18] was 24.3 µM (active); in assay [2], 6.85 µM (active); in [13] it was 18.7 µM (active); in assay [6] it was 18.7 µM (active). Besides, the Potency entry in [3], in assay [5], in assay [14], in assay [7], in [15] and in [11] was “inactive” in each case. Besides, the Potency result in [17] and in assay [12] was “inactive” throughout.

For `C=CCC1=C(C)C(OC(=O)C2C(C=C(C)C)C2(C)C)CC1=O` (stereo not given), the Potency result in assay [18], in assay [3], in assay [9] and in assay [17] was “inactive” each time. Moreover, the Potency in [5] is 30.6 µM (active); in assay [13], 48.6 µM (active); in assay [6], 38.6 µM (active); in [7], 68.6 µM (active); in assay [12] it was 28.2 µM (active).
